SMILES strings stand for the structures. This is part of a sample that, as a whole, favours compounds with a hit. Of some 83,000 tested, about 20% had one in any assay.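 Results are percent growth after 48 hours of single-concentration exposure. 100 means growth as in untreated cells, lower positive values show inhibition; negative values down to -100 show cell death.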 Calls of active or inactive are those of the source. The calls were made as follows: active = growth percent below 10; inactive = the rest.

The assay deals with MDA-MB-468 breast. The assay is described as follows: NCI-60 one-dose screen, 48 h (100 = growth as untreated, 0 = no growth, -100 = all killed). Conditions: 10 µM unless noted.
`O=C1C=CC2(NN=C(c3ccccc3)N2c2ccc(Cl)cc2)c2cccc(O)c21` (stereo not given): the growth is 47.6% (inactive).

For `O=C(Nc1ccc2c(ccn2Cc2ccccn2)c1)c1ccnnc1`, the growth is 89.7% (inactive). In the case of `Clc1ccc(/C=C/c2ccccn2)cc1` it was 38.3% (inactive).

For `Cc1ccccc1-c1cc(-c2ccc(Br)s2)[nH]c(=O)c1C#N`, the growth was 96.4% (inactive). In the case of `CC(C)(C)c1ccc(S(=O)(=O)Oc2ccc(NC(=O)C3CCCCC3)cc2)cc1`, the growth is 28.2% (inactive). Turning to `CCCCCCCCCCCCCCCCCCOP(=O)(O)O`, the growth is 108% (inactive). In the case of `Cn1cc(-c2nnc(-c3cn(C)c4ncc(Br)cc34)s2)c2cc(Br)ccc21` it was 101% (inactive); in that of `Cc1[nH]c(C(=O)Nc2ccccc2OCc2cccc(C(=O)NCCN)c2)cc1Cl`, 34.3% (inactive); in that of `COc1ccc(Cc2cnc(NC(=O)c3cc(C)oc3C)s2)cc1`, 14.8% (inactive). Next, `O=C1/C(=C\c2ccccc2)CN(C(=O)c2ccccc2F)C/C1=C\c1ccccc1`: -72.4% (active); `CCC(=O)NC(O)C(Cl)(Cl)C(C)Cl` (stereo not given): 92.5% (inactive); `CCCCOc1nc2cc(Cl)ccc2cc1/C=C/c1cc(/C=C/c2cc3ccc(Cl)cc3nc2OCCCC)n(-c2ccccc2)n1`: 92% (inactive). `Nc1ncn([C@@H]2O[C@H](CO)[C@@H](O)C2(F)F)c(=O)n1`: the growth is 71.4% (inactive).

In the case of `O=S(=O)(NCCCNc1cc(-c2c(-c3cccc(O)c3)nc3sccn23)ccn1)c1cccc(Cl)c1`, the growth was 37.2% (inactive). Consider `CO[C@H]1/C=C/O[C@@]2(C)Oc3c(C)c(O)c4c(O)c(c(/C=N/N5C(C)CN(Cc6ccccc6)CC5C)c(O)c4c3C2=O)NC(=O)/C(C)=C\C=C\[C@H](C)[C@H](O)[C@@H](C)[C@@H](O)[C@@H](C)[C@H](OC(C)=O)[C@@H]1C` (stereo not given in full), for which the growth was 65.1% (inactive). As to `COc1ncnc2[nH]cc(CN3CCN(c4ccc(F)cc4)CC3)c12`, the growth was 108% (inactive). For `COc1ccc(-c2nc3c(c(-c4ccccc4)nn3-c3ccccc3)c(-c3ccc(N4CCN(C)CC4)cc3)c2C#N)cc1`, the growth was 79.2% (inactive). With `CC(C)=NNC(N)=S`, the growth is 10.6% (inactive). Next, `Fc1cc(-c2ncc(-c3cc(F)c(F)c(F)c3)c(NC3CCCCCC3)n2)cc(F)c1F`: 99% (inactive); `NC(=O)c1ccc(-c2cccc3c(=O)nc(N4CCOCC4)oc23)cc1`: 105% (inactive). Consider `CN1CCN(c2cnc(C(=O)Nc3cc(F)cc4cccnc34)cn2)CC1`, for which the growth was 9.54% (active). Next, `CCOC(=O)C/C(=C\c1ccccc1)C(C)=O`: 108% (inactive); `COC(=O)C1C(O)C(C)C(O)C(C)C=C(C)C2=C3C(=C(C)C(=O)c4c(O)c(c(C)c(OC(C)=O)c43)NC(=O)C(C)=C/C=C\C(C)C(O)C(C)C1O)OCO2` (stereo not given): 106% (inactive); `Clc1cc(Cl)c2nc(-c3ccc(-c4ccc(/C=N/NC5=NCCN5)cc4)s3)cn2c1`: 103% (inactive). In the case of `O=C(CSc1nnc(-c2cccnc2SCc2ccccc2)o1)Nc1nc(Cl)cc(Cl)n1` it was 98.8% (inactive).

These data come from PubChem BioAssay (NCI).
